Test results taken from PubChem BioAssay AID1159580 (chemical genetic matrix, 2015).
Out of some 5,500 compounds screened, about 2,000 (36%) were called active. Roughly 18% stayed inconclusive and do not appear here. Cut-off read from the data, not from the text of the source: active = normalized growth mostly below about 0.91 (no sharp cut-off); inconclusive = no clear call, values can overlap the other calls; inactive = mostly above about 0.92. The list shows a part of the results.

Assay: chemical genetic growth profiling, strain panel (AID 1159580);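 note: tested at 20 µM; growth read once vehicle control cultures reached saturation at 30 °C; 1 = growth at the plate median or of vehicle wells; lower values mean less growth of the strain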
Conditions: S. cerevisiae deletion strains, growth OD

Measured: normalized growth

COc1cc2c(cc1OC)[C@@H]1C(=O)c3ccc(O)c(CC=C(C)C)c3O[C@@H]1CO2
active: locus YAL021C, strain ccr4, stronger effect = lower value 1.12 [resistant] | locus YBR279W, strain paf1, stronger effect = lower value 1.12 [resistant] | locus YJL129C, strain trk1, stronger effect = lower value 1.17 [resistant]
inactive: locus YAL026C, strain drs2, stronger effect = lower value 1.01 | locus YAL030W, strain snc1, stronger effect = lower value 1.03 | locus YBL061C, strain skt5, stronger effect = lower value 0.958 | locus YBR009C, strain hhf1, stronger effect = lower value 1.03 | locus YBR021W, strain FUR4, stronger effect = lower value 0.989 | locus YBR023C, strain chs3, stronger effect = lower value 0.987 | locus YBR171W, strain sec66, stronger effect = lower value 0.998 | locus YBR229C, strain ROT2, stronger effect = lower value 0.986 | locus YBR231C, strain swc5, stronger effect = lower value 1.01 | locus YCL011C, strain gbp2, stronger effect = lower value 1.06 | locus YCL016C, strain dcc1, stronger effect = lower value 0.965 | locus YCL029C, strain bik1, stronger effect = lower value 0.984 | locus YCL061C, strain MRC1, stronger effect = lower value 0.985 | locus YCL069W, strain vba3, stronger effect = lower value 1 | locus YCR088W, strain abp1, stronger effect = lower value 1 | locus YDL005C, strain med2, stronger effect = lower value 1.05 | locus YDL035C, strain GPR1, stronger effect = lower value 1.02 | locus YDL040C, strain nat1, stronger effect = lower value 0.975 | locus YDL074C, strain BRE1, stronger effect = lower value 0.961 | locus YDL101C, strain DUN1, stronger effect = lower value 0.969 | locus YDL134C, strain PPH21, stronger effect = lower value 0.967 | locus YDL185W, strain tfp1, stronger effect = lower value 0.974 | locus YDL192W, strain arf1, stronger effect = lower value 1.03 | locus YDR001C, strain nth1, stronger effect = lower value 1.01 | locus YDR069C, strain doa4, stronger effect = lower value 1.08 | locus YDR101C, strain arx1, stronger effect = lower value 1.05 | locus YDR137W, strain rgp1, stronger effect = lower value 1.02 | locus YDR159W, strain sac3, stronger effect = lower value 1.07 | locus YDR162C, strain NBP2, stronger effect = lower value 0.978 | locus YDR195W, strain ref2 0.963 | locus YDR297W, strain sur2, stronger effect = lower value 1.05 | locus YDR318W, strain mcm21, stronger effect = lower value 1.01 | locus YDR334W, strain swr1, stronger effect = lower value 1 | locus YDR335W, strain msn5, stronger effect = lower value 1.02 | locus YDR388W, stronger effect = lower value 0.982 | locus YDR392W, strain spt3, stronger effect = lower value 0.91 | locus YDR502C, strain sam2, stronger effect = lower value 0.971 | locus YEL003W, strain gim4, stronger effect = lower value 1.03 | locus YEL037C, strain rad23, stronger effect = lower value 1.03 | locus YEL061C, strain CIN8 (second series), stronger effect = lower value 1.06 | locus YEL061C, strain CIN8, stronger effect = lower value 0.992 | locus YER015W, strain faa2, stronger effect = lower value 1.01 | locus YER016W, strain bim1, stronger effect = lower value 1.07 | locus YER110C, stronger effect = lower value 0.966 | locus YER111C, strain swi4, stronger effect = lower value 1.02 | locus YER155C, strain BEM2 (second series), stronger effect = lower value 0.979 | locus YER155C, strain BEM2, stronger effect = lower value 0.982 | locus YER167W, strain BCK2, stronger effect = lower value 0.998 | locus YFR010W, strain ubp6, stronger effect = lower value 1.01 | locus YGL078C, strain dbp3, stronger effect = lower value 1.02 | locus YGL086W, strain mad1, stronger effect = lower value 1.02 | locus YGL167C, strain pmr1, stronger effect = lower value 0.988 | locus YGL173C, strain kem1, stronger effect = lower value 1.01 | locus YGL227W, strain vid30, stronger effect = lower value 0.997 | locus YGL240W, strain doc1, stronger effect = lower value 1.03 | locus YGL248W, strain PDE1, stronger effect = lower value 0.932 | locus YGL253W, strain hxk2, stronger effect = lower value 1.02 | locus YGR078C, strain PAC10, stronger effect = lower value 0.975 | locus YGR135W, strain pre9, stronger effect = lower value 0.952 | locus YGR229C, strain SMI1, stronger effect = lower value 1.19 | locus YGR252W, strain gcn5, stronger effect = lower value 0.999 | locus YHR013C, strain ard1, stronger effect = lower value 1.02 | locus YHR027C, strain rpn1, stronger effect = lower value 1.03 | locus YHR030C, strain SLT2, stronger effect = lower value 0.994 | locus YHR079C, strain IRE1 (second series), stronger effect = lower value 1 | locus YHR094C, strain hxt1, stronger effect = lower value 0.988 | locus YHR129C, strain ARP1, stronger effect = lower value 0.984 | locus YHR142W, strain chs7, stronger effect = lower value 1.02 | locus YHR200W, strain rpn10, stronger effect = lower value 1 | locus YIL066C, strain RNR3, stronger effect = lower value 0.981 | locus YIL073C, strain SPO22, stronger effect = lower value 0.913 | locus YIL125W, strain kgd1, stronger effect = lower value 0.994 | locus YIR030C, strain dcg1, stronger effect = lower value 0.981 | locus YJL092W, strain hpr5, stronger effect = lower value 1 | locus YJL095W, strain BCK1 (second series), stronger effect = lower value 1.02 | locus YJL095W, strain BCK1, stronger effect = lower value 0.953 | locus YJL115W, strain asf1, stronger effect = lower value 1.06 | locus YJL134W, strain LCB3, stronger effect = lower value 0.978 | locus YJL154C, strain vps35, stronger effect = lower value 1.01 | locus YJL164C, strain tpk1, stronger effect = lower value 1.02 | locus YJL166W, strain qcr8, stronger effect = lower value 1.06
